Several values for one entry are separate records, joined by “and”; a condition that tells them apart may be missing. Identical values can stand only once. About 79,000 compounds went through this panel and 15% of them were active in at least one assay; those are over-represented in the sample as a whole. Values without a mark were called inactive. Activity calls are given as the source filed them. Rule as the data show it: active = growth inhibition above about 70%; inactive = the rest.
Legend:
[1] = NCI Yeast Anticancer Drug Screen. Data for the rad50 strain (AID 155);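 also: 0% = growth of vehicle-only cultures of the same strain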; conditions: S. cerevisiae rad50 strain growth inhibition, hits give high values
In short: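 Yeast carrying a defined DNA repair defect were exposed to test compounds, and growth was compared with vehicle-treated controls to give percent inhibition.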

[2] = NCI Yeast Anticancer Drug Screen. Data for the mec2-1 strain (AID 157); conditions: S. cerevisiae mec2-1 strain, hits give high values
In short: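 Yeast mec2-1 mutant treated with compound. Readout: growth inhibition vs vehicle controls.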

[3] = NCI Yeast Anticancer Drug Screen. Data for the sgs1 mgt1 strain (AID 161);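 also: 0% = growth of cultures given vehicle only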; conditions: S. cerevisiae sgs1 mgt1 strain, hits give high values
In short: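 Inhibition of yeast growth, normalised to vehicle-treated controls, is reported for a strain bearing genetic alterations in DNA damage repair.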

[4] = NCI Yeast Anticancer Drug Screen. Data for the cln2 rad14 strain (AID 165);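 also: 0% = growth equal to vehicle treated cultures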; conditions: S. cerevisiae cln2 rad14 strain, hits give high values
In short: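 cln2 rad14 yeast strain; compound exposure; growth inhibition read vs vehicle controls.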

[5] = NCI Yeast Anticancer Drug Screen. Data for the bub3 strain (AID 167); conditions: S. cerevisiae bub3 mutant strain, hits give high values
In short: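 Compounds were applied to a genetically altered yeast strain carrying a cell-cycle control defect. Growth inhibition was scored against vehicle-treated controls.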

[6] = NCI Yeast Anticancer Drug Screen. Data for the mlh1 rad18 strain (AID 175); conditions: S. cerevisiae mlh1 rad18 strain growth inhibition, hits give high values
In short: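 Yeast w/ defined DNA-repair lesions; compound exposure; growth vs vehicle controls → % inhibition.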

[7] = at 5.0 µM (retest, dose inferred, filed as 0.5)
[8] = at 50.0 µM (retest, dose inferred, filed as 5.0)

Row | SMILES | growth inhibition [1, 7] | growth inhibition [1, 8] | growth inhibition ([1]; at 50.0 µM) | growth inhibition [2, 7] | growth inhibition [2, 8] | growth inhibition ([2]; at 50.0 µM) | growth inhibition [3, 7] | growth inhibition [3, 8] | growth inhibition ([3]; at 50.0 µM) | growth inhibition [4, 7] | growth inhibition [4, 8] | growth inhibition ([4]; at 50.0 µM) | growth inhibition [5, 7] | growth inhibition [5, 8] | growth inhibition ([5]; at 50.0 µM) | growth inhibition [6, 7] | growth inhibition [6, 8] | growth inhibition ([6]; at 50.0 µM)
1 | c1cc[c]([Pb]([c]2ccccc2)[c]2ccccc2)cc1.c1cc[c]([Pb]([c]2ccccc2)[c]2ccccc2)cc1 | 99% (active) | 98% (active) | 99% (active) | 100% (active) | 99% (active) | 99.5% (active) | 100% (active) | 99% (active) | 99.5% (active) | 99% (active) | 98% (active) | 99% (active) | 99% (active) | 97% (active) | 99.4% (active) | 100% (active) | 99% (active) | 99.2% (active)
2 | COC1C(C)OC(OC2CC(C)(O)Cc3cc4c(c(O)c32)C(=O)c2c(O)cc3c(c2C4=O)OC2OC3(C)C(O)C(N(C)C)C2O)C(OC)C1(C)OC (centres undefined) | 69% | 96% (active) | 89.5% (active) | 75% (active) | 99% (active) | 93% (active) | 76% (active) | 97% (active) | 91% (active) | 58% | 91% (active) | 88% (active) | 77% (active) | 94% (active) | 91.5% (active) | 83% (active) | 98% (active) | 90% (active)
3 | NC(=O)/C=C/C(=O)O (tested in a mixture with another compound) | 0% | 1% | -5.5% | 2% | -1% | 66.5% | 0% | 3% | 7.2% | 1% | 1% | 23.1% | -7% | -4% | 95.7% (active) | -1% | 2% | 17.5%
4 | O=c1oc2ccccc2c(O)c1C(c1ccco1)c1c(O)c2ccccc2oc1=O | 11% | 22% | 79% (active) | 13% | 24% | 79.2% (active) | -6% | 43% | 44.2% | 16% | 28% | 41.5% | 9% | 56% | 34.2% | 9% | 19% | 27.5%
5 | N#CC(C#N)=Cc1ccc([N+](=O)[O-])s1 | -83% | 98% (active) | 99.6% (active) | -45% | 99% (active) | 99.6% (active) | -42% | 98% (active) | 99.2% (active) | -53% | 98% (active) | 98.5% (active) | -66% | 98% (active) | 99.3% (active) | -83% | 97% (active) | 99.2% (active)
6 | CC(O)C(=O)O.CC(O)C(=O)O.[Ni] (centres undefined) | -1% | 7% | 4.2% | 5% | 3% | 19.1% | -1% | 4% | 0.95% | -5% | -2% | 74% (active) | 1% | 0% | 18.1% | -2% | 12% | 19.4%
7 | C=CCCCCCCCCC(=O)O (tested in a mixture with another compound) | -3% | 12% | 23.1% | -3% | 8% | 63.3% | -9% | 27% | 53% | 6% | 72% (active) | 96.8% (active) | -7% | 7% | 40.4% | -7% | 48% | 83% (active)
8 | O=[N+]([O-])c1c(Cl)sc(Cl)c1[N+](=O)[O-] | 99% (active) | 99% (active) | 99.7% (active) | 100% (active) | 100% (active) | 99.7% (active) | 99% (active) | 99% (active) | 99.5% (active) | 99% (active) | 99% (active) | 99.8% (active) | 100% (active) | 100% (active) | 99.7% (active) | 99% (active) | 99% (active) | 99.7% (active)
9 | CC(=O)C1C2c3ccccc3C(c3ccccc32)C1C (centres undefined) | 3% | 55% | 77.6% (active) | -7% | 52% | 10.4% | -2% | 62% | 65% | -85% | 63% | 30.5% | -9% | 71% (active) | 45.1% | -1% | 53% | 69.5%
10 | Clc1c(CI)ccc(CI)c1Cl | 22% | 79% (active) | 98.7% (active) | 60% | 90% (active) | 97.2% (active) | 17% | 74% (active) | 98.7% (active) | 34% | 85% (active) | 54.3% | 62% | 89% (active) | 87.2% (active) | 82% (active) | 96% (active) | 97.5% (active)
11 | COc1cc(/C=C/c2ccc(OC)c(OC)c2)cc(OC)c1 | -6% | 10% | 26.1% | -2% | 26% | 15.1% | -3% | 68% | 79% (active) | -4% | 16% | 47.6% | 1% | 69% | 66.9% | -3% | 12% | 59.5%
12 | N#CN(Cc1ccccc1)C(c1ccccc1)(c1ccccc1)c1ccccc1.[Cl][Sn]([c]1ccccc1)([c]1ccccc1)[c]1ccccc1 | 99% (active) | 91% (active) | 97.3% (active) | 100% (active) | 94% (active) | 98.3% (active) | 100% (active) | 91% (active) | 98% (active) | 99% (active) | 85% (active) | 97.5% (active) | 99% (active) | 87% (active) | 98.1% (active) | 99% (active) | 88% (active) | 98% (active)
13 | O=C(Nc1ccccc1)c1cc([N+](=O)[O-])ccc1O | -1% | 98% (active) | 95.7% (active) | 0% | 97% (active) | 92% (active) | 2% | 95% (active) | 62.5% | -2% | 86% (active) | 32.5% | 0% | 96% (active) | 90.5% (active) | 12% | 96% (active) | 97.5% (active)
14 | COc1ccc(CNCCc2ccc(O)c(OC)c2)cc1O | 1% | 0% | 31.4% | 1% | 3% | -2.8% | 4% | 7% | -0.55% | -5% | 5% | -6.35% | -3% | -3% | 8.7% | -1% | 8% | -4.45%
15 | CCOP(=O)(OCC)/C(C#N)=C/c1cccc(C)c1 | 4% | 53% | 71.4% (active) | -14% | 28% | 58.3% | -18% | 42% | 65.8% | -17% | 9% | 35% | -8% | 52% | 52.1% | -37% | 56% | 66.3%
16 | CCC[CH2][Sn]([CH2]CCC)([CH2]CCC)[O]C(=O)C[N+](C)(C)c1cc[c]([Hg][c]2ccc(N(C)C)cc2)cc1 | 99% (active) | 99% (active) | 98.6% (active) and 97.8% (active) | 100% (active) | 100% (active) and 99% (active) | 99.5% (active) | 100% (active) | 98% (active) and 99% (active) | 99.1% (active) and 99.2% (active) | 99% (active) | 99% (active) | 98.4% (active) and 98.9% (active) | 99% (active) | 99% (active) | 98.8% (active) and 99.1% (active) | 99% (active) | 99% (active) | 99% (active) and 99.2% (active)
17 | COc1ccc2c3c1OC1C(=O)C4CC5(c6c(O)ccc(O)c64)C(C2)N(C)CCC315 (centres undefined) | -6% | 99% (active) | 98.5% (active) | -2% | 92% (active) | 99% (active) | -6% | 99% (active) | 99.1% (active) | -14% | 98% (active) | 98.1% (active) | -3% | 99% (active) | 98.5% (active) | 13% | 99% (active) | 99% (active)
18 | [Br][Cd][Br].c1ccc([PH+](c2ccccc2)c2ccccc2)cc1.c1ccc([PH+](c2ccccc2)c2ccccc2)cc1 | 29% | 95% (active) | 97.5% (active) | 20% | 84% (active) | 89.5% (active) | 18% | 55% | 94.9% (active) | 4% | 89% (active) | 92.4% (active) | 21% | 93% (active) | 92.5% (active) | 18% | 92% (active) | 94.7% (active)
